Results on 40 molecules are retold here after PubChem BioAssay (Tox21).

Molecules are shown by their SMILES. Inconclusive results are not listed. More than one record can exist for a structure, and the calls need not agree. Active and inactive are the calls of the source. Calls follow the shape of the dose curve; as a rule, active = well fitted cell-killing curve with a large enough effect in the repeat runs; inconclusive = weak or mixed curves; inactive = flat fitted curve, though single readings scatter.
% is scaled to controls: 0 for no effect and ±100 for the full control effect; potency is read from the fitted curve at half-maximal effect.

The assay can be described thus: qHTS RealTime-Glo MT Cell Viability Assay in HepG2 cells - 32 hour (AID 1224877). Also: nearly all actives have a fitted effect of over 55% in size. The note with it: RealTime-Glo luminescence; series mostly up to 76.8 µM; activity change, negative = cytotoxic: at the top concentration. Put shortly:
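qHTS, HepG2, 600 cells/well, RealTime-Glo (NanoLuc + prosubstrate) added with cells; 5 h preincubation; DMSO compound addition; 37 C; luminescence at 0/8/16/24/32/40 h.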
Regarding `O=C=Nc1ccc(Cl)c(Cl)c1`, the “activity change, negative = cytotoxic” value was 1.22% (inactive).
For `CCOC(C)=O`, the “activity change, negative = cytotoxic” value was 6.66% (inactive).
In the case of `C=CC(=O)[O-].C=CC(=O)[O-].[Zn+2]`, the “activity change, negative = cytotoxic” value is -0.269% (inactive).
Regarding `C/C=C/C=C/C=O`, the “activity change, negative = cytotoxic” value was 1.06% (inactive).
Same read-out and setting: in the case of `O=C(O)c1cccc(-c2noc(-c3ccccc3F)n2)c1` it was 4.89% [at 35.3 µM] (inactive); in that of `CC(C)=CCC1C(=O)N(c2ccccc2)N(c2ccccc2)C1=O`, 0.153% [at 35.3 µM] (inactive); in that of `CCOC(=O)c1ccc(OCCN2C[C@H](O)[C@@H](O)[C@H](O)[C@H]2CO)cc1`, 3.67% [at 35.3 µM] (inactive).
As for `CCC(=O)OC`, the “activity change, negative = cytotoxic” value was 2.87% (inactive).
Take `CCC=CC#N`: the “activity change, negative = cytotoxic” value was 0.499% (inactive).
The same measure, in the same setting: in the case of `CCCCCCC(C)(C)C(=O)O` it was 1.86% (inactive); in that of `CCCC(=O)C(=O)O`, -1.44% (inactive); in that of `Cc1[nH]cnc1CN1CCc2c(c3ccccc3n2C)C1=O`, -4.83% [at 35.3 µM] (inactive).
On the same count and under the same terms, with `C[C@H]1C[C@H](O)c2ccsc2S1(=O)=O` the figure was 1.83% [at 35.3 µM] (inactive).
The same measure, in the same setting: with `CN1C(C(=O)Nc2ccccn2)=C(O)c2sccc2S1(=O)=O` the figure was 0.261% [at 35.3 µM] (inactive).
In the case of `CCC(C)COC(C)=O` (stereo not given), the “activity change, negative = cytotoxic” value was 4.72% (inactive).
`C[C@]12CC[C@@H]3c4ccc(O)cc4CC[C@H]3[C@@H]1CC[C@@H]2OC(=O)CCC1CCCC1`: the Potency is 54.9 µM (active) and inactive.
Turning to `FC(F)(F)c1ccccc1Cl`, the “activity change, negative = cytotoxic” value is 0.144% (inactive).
On the same count and under the same terms, with `O=c1[nH]c2ccc(Cl)cc2o1` the figure was 2.87% (inactive); with `Brc1cc(Br)c(Oc2cc(Br)c(Br)cc2Br)cc1Br`, -0.365% [at 35.3 µM] (inactive).
Turning to `Cc1c(C)c2c(c(C)c1OC(=O)CCC(=O)OCCO)CC[C@@](C)(CCC[C@H](C)CCC[C@H](C)CCCC(C)C)O2`, the “activity change, negative = cytotoxic” value is 1.21% [at 35.3 µM] (inactive).
Take `CCc1ccccc1`: the “activity change, negative = cytotoxic” value is 0.152% (inactive).
In the case of `OC[C@H]1O[C@@H](n2cnc3c(=S)nc[nH]c32)[C@H](O)[C@@H]1O`, the “activity change, negative = cytotoxic” value was 1.04% [at 35.3 µM] (inactive).
Still for that read-out and setting: with `O=C(O)CCC(=O)C(=O)O` the figure was -0.728% (inactive); with `C=C(C)CCCC(C)CCO` (stereo not given), 3.74% (inactive); with `CCCCCC[C@@H](O)C/C=C\CCCCCCCC(=O)O`, 3.23% (inactive).
Consider `CCCCC(CC)CN` (stereo not given), for which the “activity change, negative = cytotoxic” value is 2.03% (inactive).
On the same count and under the same terms, in the case of `CC1=C(Br)C(=O)C(Br)=C/C1=C(/c1ccccc1S(=O)(=O)O)c1cc(Br)c(O)c(Br)c1C` it was -2.02% [at 35.3 µM] (inactive); in that of `O[C@@H]1CO[C@H]2[C@@H]1OC[C@@H]2O`, -1.96% [at 35.3 µM] (inactive); in that of `CCCCCCCCCCC(=O)O`, 0.0864% (inactive).
Still for that read-out and setting: in the case of `CC1(C)[C@H](C(=O)O)N2C(=O)C[C@H]2S1(=O)=O` it was 0.559% [at 35.3 µM] (inactive); in that of `CN1CC(=O)N2[C@H](c3ccc4c(c3)OCO4)c3[nH]c4ccccc4c3C[C@@H]2C1=O`, 0.334% [at 35.3 µM] (inactive).
As for `O=C(/C=C/c1ccccc1)OCCc1ccccc1`, the “activity change, negative = cytotoxic” value is -10.1% (inactive).
Still for that read-out and setting: in the case of `Nc1cccc2c1CN(C1CCC(=O)NC1=O)C2=O` (stereo not given) it was 1.32% [at 35.3 µM] (inactive).
Turning to `Cc1ccccc1S`, the “activity change, negative = cytotoxic” value was 0.394% [at 35.3 µM] (inactive).
On the same count and under the same terms, in the case of `CN1C(=O)OC(C)(C)C1=O` it was -2.74% (inactive); in that of `Oc1cccc(O)c1O`, -11.2% (inactive); in that of `COc1cc(C(=O)NCCCCCC(=O)O)cc(OC)c1OC`, 0.373% [at 35.3 µM] (inactive).
With `CCOC(=O)[C@H](CCc1ccccc1)N[C@@H](C)C(=O)N(CC(=O)O)C1Cc2ccccc2C1`, the “activity change, negative = cytotoxic” value is -2.22% [at 35.3 µM] (inactive).
`C=C/C(C)=C/C/C=C(\C)CCC=C(C)C`: the “activity change, negative = cytotoxic” value is -5.61% (inactive).
With `CCOC(=O)OC(C)OC(=O)[C@@H]1N2C(=O)[C@@H](NC(=O)[C@H](N)c3ccccc3)[C@H]2SC1(C)C` (stereo not given in full), the “activity change, negative = cytotoxic” value was 1.18% [at 35.3 µM] (inactive).
